Cycloheximide cs = Cycloheximide Counterscreen for Small Molecule Inhibitors of Shiga Toxin; max response, %; AID 2314, 2010; 300,000 tested, 12% active; cell reporter, cycloheximide protein synthesis inhibition counterscreen; in the data active means max response mostly above about 13%, no sharp cut-off; inactive means mostly below about 14%; further: read at 38.3 µM for the half of the compounds with a filed dose
Pf growth 48h = Primary qHTS for delayed death inhibitors of the malarial parasite plastid, 48 hour incubation | P. falciparum luciferase growth in erythrocytes, 48 h | Potency, µM (titrated, usually from 28.7 µM), usual class: inhibitors | 310,000 tested, 5.9% active
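Here the parasites carry a stable luciferase gene and grow inside erythrocytes in Albumax-based RPMI medium with compound for one erythrocytic cycle. Activity is scored as loss of luminescent signal.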
Pf growth 96h = Primary qHTS for delayed death inhibitors of the malarial parasite plastid, 96 hour incubation; Potency, µM (series often up to 28.7 µM), actives largely listed as inhibitors; 320,000 tested, 6.9% active; P. falciparum luciferase reporter growth, 96 h
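96 h incubation, 37 C, 5% CO2, of luciferase-reporter P. falciparum-infected RBCs (2% hematocrit, 0.05% parasitemia final) with test compounds; endpoint luminescence.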
AMA1 RON2 block = qHTS for Inhibitors of AMA1-RON; Towards Development of Antimalarial Drug Lead: Primary Screen; Plasmodium falciparum AMA1 (3D7) - RON2 peptide interaction; AlphaScreen AMA1-biotinylated RON2 peptide binding; Potency, µM (series often up to 58.2 µM), hits mostly inhibitors; 360,000 tested, 0.2% active; AID 720542, 2013; further: nearly all actives have a fitted effect of over 45% in size
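AMA1 (3D7) with his tag at 25 nM final met compounds first, then biotinylated RON2 peptide at 25 nM; detection used donor plus acceptor beads, 10 µg/mL apiece, read by AlphaScreen after 30 min at room temperature.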
Shiga inhibitor = A qHTS for Small Molecule Inhibitors of Shiga Toxin; Vero cells, Shiga toxin protein synthesis inhibition reporter; inhibition, % at 38.7 µM; AID 2315, 2010; 290,000 tested, 9.2% active; in the data active means inhibition mostly above about 28%, no sharp cut-off; inactive means mostly below about 43%
SARS PLpro yeast = qHTS of Yeast-based Assay for SARS-CoV PLP. Potency, µM (titrated, usually from 32.9 µM), most hits filed as activators. 330,000 tested, 0.19% active. AID 485353, 2010. S. cerevisiae expressing SARS-CoV PLpro, growth rescue; calls by dose curve; further: nearly all actives have a fitted effect of over 55% in size
Hits are given with their value; [ ] = dose if it differs, or a comment. Hits are enriched below; roughly 19% of the tested compounds scored in any of these assays. Unless noted, the call rests on the fitted dose curve; in most records, active means well fitted curve in the direction sought with a large enough effect; inconclusive means small, poorly fitted or top-dose-only effect, or another doubt; inactive means no such curve, though single readings can be large; an effect the other way counts as inactive or inconclusive.

`CCC(Cc1ccccc1)NC(=O)CCc1ccccc1` (stereo not drawn) gave Cycloheximide cs inactive, Pf growth 48h inactive, Pf growth 96h inconclusive, AMA1 RON2 block inactive, Shiga inhibitor inactive and SARS PLpro yeast inactive.
Screening C=C(C)CN=CC1(C)CCC(C)=CO1 (stereo not drawn) returned AMA1 RON2 block inactive.
For CCCCON1C(=O)c2cccc3cccc(c23)C1=O the results were Cycloheximide cs 15, Pf growth 48h inactive, Pf growth 96h inactive, AMA1 RON2 block inactive, Shiga inhibitor 41 and SARS PLpro yeast inactive.
CC(=O)NC(CC(=O)N1CCN(C(C)=O)CC1)c1ccccc1 (stereo not drawn) was read as Cycloheximide cs inactive, Pf growth 48h inactive, Pf growth 96h inactive, AMA1 RON2 block inactive, Shiga inhibitor inactive and SARS PLpro yeast inactive.
Screening CC(C)Oc1cc(F)ccc1-c1cc(C(=O)NCC2CCCCC2)[nH]n1 returned AMA1 RON2 block inactive.
For Cc1ccc(OCC(=O)Nc2cccc(S(=O)(=O)N3CCCCC3)c2)c([N+](=O)[O-])n1 the results were Cycloheximide cs inactive, Pf growth 48h inactive, Pf growth 96h inconclusive, AMA1 RON2 block inactive, Shiga inhibitor inactive and SARS PLpro yeast inactive.
For Cc1cccc(NC(=O)c2cc(NC(=O)c3ccco3)ccc2N2CCCCC2)c1 the results were Cycloheximide cs inactive, Pf growth 48h 4.7µM, Pf growth 96h inconclusive, AMA1 RON2 block inactive, Shiga inhibitor inactive and SARS PLpro yeast inactive.
COC(=O)C1=C(C(=O)OC)SC2(S1)C(C(=O)OC)=C(C(=O)OC)Sc1c2ssc1=O was read as AMA1 RON2 block 28µM.
`O=C(N/N=C/c1ccccn1)c1ccc2nc[nH]c2c1` gave Cycloheximide cs inactive, Pf growth 48h inactive, Pf growth 96h inactive, AMA1 RON2 block inactive, Shiga inhibitor inactive and SARS PLpro yeast inactive.
`C=C(C)c1cccc(C(C)(C)NC(=O)NC(c2ccccc2)c2ccc(OC)cc2)c1` (stereo not drawn) gave Cycloheximide cs inactive, Pf growth 48h inconclusive, Pf growth 96h 11.7µM, AMA1 RON2 block inactive[11.6 µM], Shiga inhibitor inactive and SARS PLpro yeast inactive.
Screening O=C(Cc1ccccc1F)OCC(=O)N1CCc2ccccc21 returned Cycloheximide cs 64, Pf growth 48h inactive, Pf growth 96h inactive, AMA1 RON2 block inactive, Shiga inhibitor 97 and SARS PLpro yeast inactive.
CCc1ccc(OCc2nnc(NC(=O)c3cccs3)s2)cc1 was read as Cycloheximide cs inactive, Pf growth 96h inactive, AMA1 RON2 block inactive, Shiga inhibitor inactive and SARS PLpro yeast inactive.
`OC(CSc1c(Cl)cccc1Cl)CN1CCN(c2ccc(F)cc2)CC1` (stereo not drawn) gave Cycloheximide cs inactive, Pf growth 48h inconclusive, Pf growth 96h inconclusive, AMA1 RON2 block inactive, Shiga inhibitor inactive and SARS PLpro yeast inactive.
Screening O=C(Cn1ccc(C(F)(F)F)n1)N/N=C/c1ccc2c(c1)OCO2 returned Cycloheximide cs 36.5, Pf growth 48h inactive, Pf growth 96h inactive, AMA1 RON2 block inactive, Shiga inhibitor 122.3 and SARS PLpro yeast inactive.
Screening COc1cnc(-c2ccccn2)nc1Sc1ccccc1Cl returned Cycloheximide cs inactive, Pf growth 48h inconclusive, Pf growth 96h inconclusive, AMA1 RON2 block inactive, Shiga inhibitor inactive and SARS PLpro yeast inactive.
For C/C(=N\NC(=S)Nc1ccc(C)c(C)c1)c1ccc(N2CCOCC2)cc1 the results were Cycloheximide cs 22.9, Pf growth 48h 11.7µM, Pf growth 96h 3.7µM, AMA1 RON2 block inactive, Shiga inhibitor 24.3 and SARS PLpro yeast inactive.
Screening O=C(NCc1ccc(Cl)cc1)c1cc(-c2ccco2)on1 returned Cycloheximide cs inactive, Pf growth 48h inactive, Pf growth 96h inactive, AMA1 RON2 block inactive, Shiga inhibitor inactive and SARS PLpro yeast inactive.
Cc1cc([N+](=O)[O-])ccc1N=Nc1c(N)[nH]n(-c2ccccc2)c1=O was read as Cycloheximide cs inactive, Pf growth 48h inactive, Pf growth 96h inactive, AMA1 RON2 block inactive, Shiga inhibitor inactive and SARS PLpro yeast inactive.
Cc1ccc2c(c1)N=C(c1ccc(Cl)cc1)CO2 was read as Cycloheximide cs 53.1, Pf growth 96h inactive, AMA1 RON2 block inactive, Shiga inhibitor 56.2 and SARS PLpro yeast inactive.
For Cc1ccc(S(=O)(=O)/C(=C/Cl)NC(=O)c2ccccc2)cc1 the results were Cycloheximide cs 15, Pf growth 48h inactive, Pf growth 96h inconclusive, AMA1 RON2 block inactive, Shiga inhibitor inactive and SARS PLpro yeast inactive.
For Cc1c(C(=O)N2c3ccccc3CC2C)oc2ccccc12 (stereo not drawn) the results were Cycloheximide cs 42, Pf growth 48h inactive, Pf growth 96h inactive, AMA1 RON2 block inactive, Shiga inhibitor 166 and SARS PLpro yeast inactive.
Screening CCN(CC)S(=O)(=O)c1ccc(OC)c(NC(=O)c2ccc(N3CCCC3=O)cc2)c1 returned Pf growth 48h inconclusive, Pf growth 96h 9.3µM, AMA1 RON2 block inactive and SARS PLpro yeast inactive.
`CC(=O)c1sccc1NC(=O)CC(C)(C)CC(=O)O` gave Cycloheximide cs inactive, Pf growth 48h inactive, Pf growth 96h inactive, AMA1 RON2 block inactive, Shiga inhibitor inactive and SARS PLpro yeast inactive.
Screening CCOc1cccc2cc(C(=O)NCc3ccc(OC)cc3)c(=N)oc12 returned Cycloheximide cs inactive, Pf growth 48h inconclusive, Pf growth 96h 10µM, AMA1 RON2 block inactive, Shiga inhibitor inactive and SARS PLpro yeast inactive.
NNC(=O)c1sccc1OCc1cccc(C(F)(F)F)c1 was read as Cycloheximide cs inactive, Pf growth 48h inconclusive, Pf growth 96h inconclusive, AMA1 RON2 block inactive, Shiga inhibitor inactive and SARS PLpro yeast inactive.
`O=[N+]([O-])c1ccc(C[n+]2cccc3ccc4cccnc4c32)cc1` gave Cycloheximide cs inactive, Pf growth 48h 0.26µM, Pf growth 96h inconclusive, AMA1 RON2 block inactive, Shiga inhibitor inactive and SARS PLpro yeast inactive.
For Cc1nnc(-c2ccc(N3CCCCCC3)c([N+](=O)[O-])c2)o1 the results were Cycloheximide cs 14.8, Pf growth 48h inactive, Pf growth 96h inconclusive, AMA1 RON2 block inactive, Shiga inhibitor 50.3 and SARS PLpro yeast inactive.
For CCOc1ccc(N2CC(=O)Nc3ccccc3NCC2=O)cc1 the results were Cycloheximide cs inactive, Pf growth 48h inactive, Pf growth 96h 8.28µM, AMA1 RON2 block inactive, Shiga inhibitor inactive and SARS PLpro yeast inactive.
`O=c1c2ccccc2nc(-c2ccco2)n1CCc1ccc(O)cc1` gave Cycloheximide cs inactive, Pf growth 48h inconclusive, Pf growth 96h inconclusive, AMA1 RON2 block inactive, Shiga inhibitor inactive and SARS PLpro yeast inactive.
`O=C(O)CCC(=O)N1N=C(c2ccc(Br)cc2)CC1c1ccc(Br)cc1` (stereo not drawn) gave Cycloheximide cs inactive, Pf growth 48h inactive, Pf growth 96h inconclusive, AMA1 RON2 block inactive, Shiga inhibitor inactive and SARS PLpro yeast inactive.
Screening c1ccc(CN2CCCC3(CCCN(Cc4nc(CC5CC5)no4)C3)C2)cc1 (stereo not drawn) returned Cycloheximide cs inactive, Pf growth 48h inactive, Pf growth 96h inactive, AMA1 RON2 block inactive, Shiga inhibitor inactive and SARS PLpro yeast inactive.
Screening CC(C)c1nc(N2CCOCC2)c(C#N)c2c1CCC2 returned Cycloheximide cs inactive, Pf growth 48h inactive, Pf growth 96h inconclusive, AMA1 RON2 block inactive, Shiga inhibitor inactive and SARS PLpro yeast inactive.
Screening COC(=O)C1=C(c2ccc(OCc3ccccc3)cc2)C[C@@H]2CC[C@H]1N2C(=O)NCc1ccccc1 returned Pf growth 48h 7.38µM, Pf growth 96h inconclusive, AMA1 RON2 block inactive and SARS PLpro yeast inactive.

Screening data (PubChem BioAssay)
